Assay results: ChEMBL document CHEMBL3988442, “University of Dundee, Small-Polar-MMV Screening Library” (2021)
About 1,200 (3.2%) of roughly 38,000 compounds showed an effect of 50% or more. The median lay at about -58%. This is one part of a sample in which strong results are shown more often than they occur.

system: Plasmodium falciparum; experiment: Calibr Malaria Delayed Death Assay SOP; assay type: functional, organism-based; design: scale not given: in the data most compounds retested in dose-response had high values; conditions: concentration 4.99e-06 (unit not given; other assays of the set use mol/L)

Structure (SMILES)	Percent Effect [%]
c1cc(-c2cnccn2)cc(-c2ccn(CCCN3CCCCC3)n2)c1	18.71
COCC1(Nc2nc(C)nc3c2cnn3C)CCCC1	-148.5
CN(C)CC1(O)CCN(C(=O)c2cnc(-c3ccccn3)nc2)C1 (stereo unspecified)	-83.84
CC(O)CN1CCC(CNCc2cccc(C(N)=O)c2)CC1 (stereo unspecified)	-77.28
Cc1nc(CN2CCCN(Cc3nc4ccccc4o3)CC2)no1	-14.25
Cc1sc(CS(C)(=O)=O)nc1-c1ccc(Cl)cc1	-81.11
CCCS(=O)(=O)N1CCC2(CC1)CC(Nc1ncccn1)CO2 (stereo unspecified)	-70.84
O=C1CCCCN1CCC(=O)N1CCCCC1c1ccc(F)cc1 (stereo unspecified)	-57.96
CSCC(=O)N1CCc2nc(C)nc(NCc3ccccc3)c2CC1	-13.73
COCCN1CC[C@H](OC)[C@@H]1Cc1ccccc1.O=C(O)C(F)(F)F	62.78
O=C(NC[C@H]1CCCC[C@H]1O)c1ccc2nc(-c3ccco3)[nH]c2c1	-121.1
Cc1nn(C)c(C)c1CCC(=O)OCC(=O)N1CCc2sccc2C1	-33.28
COc1ccc(-c2csc3c2c(N)nc(=O)n3CCN(C)C)cc1	-27.97
Cc1nc(CCN)cc(N2CCOc3ccc(Cl)cc3C2)n1	34.3
Nc1nc(CC(=O)N2CCCC(CCc3cccc(F)c3)C2)cc(=O)[nH]1 (stereo unspecified)	-43.06
CC(c1ccc(F)cc1F)N1CCN(Cc2nccn2C)CC1 (stereo unspecified)	-23.71
COCCN1C[C@@H]2[C@@H](OC)CCN(Cc3ccco3)[C@@H]2C1.O=C(O)C(F)(F)F.O=C(O)C(F)(F)F	-1.66
Cl.NC(C(=O)N1CCSc2ccccc2C1)c1ccccc1 (stereo unspecified)	59.31
CCC(=O)N(C)C1CCN(Cc2ncc(C)c(OC)c2C)CC1	-107.4
COc1cc2nc(NCc3ccc(C)nc3)nc(N)c2cc1OC	90.21
CCOC1CCN(C(=O)c2ccc(-n3ncc(C#N)c3N)cc2)CC1	-36.9
CC(C)C(=O)N1CCCC2(CCCN2Cc2cccnc2)C1 (stereo unspecified)	-19.91
CCOCCOC(C)C(=O)Nc1ccnn1-c1ccccc1C (stereo unspecified)	-67.54
CCN(C(=O)CN1CCCC1Cc1ccccc1)c1ccccc1 (stereo unspecified)	59.02
COc1cccc(CNc2cc(C)nc(-c3ccncc3)n2)c1O	-16.17
CCN1CCN(C2CCN(Cc3nnc(C(C)C)o3)CC2)C1=O	-127.6

Structure (SMILES)	Percent Effect [%]
O=C1CC2(CCN(Cc3ccoc3)CC2)CN1Cc1cc(F)cc(F)c1	54.75
O=C1CCCN1Cc1ncn2c1CN(C(=O)C1CC=CC1)CCC2	-7.909
Cc1nc(C)n(CC2CCCN(Cc3nc(-c4ccco4)no3)C2)n1 (stereo unspecified)	-26.23
CC(C)Nc1ncccc1C(=O)NCc1ncc[nH]1	-116.1
CC(=O)N1CCC(C(=O)NCc2ncc(-c3ccccc3)o2)CC1	-123.2
O=C(NCc1cccnc1N1CCCC(O)C1)c1ccsc1 (stereo unspecified)	-31.1
O=C(CCCNC(=O)C1CCCO1)Nc1ccc(Cl)cc1 (stereo unspecified)	-38.58
COc1cccc(C2(C(=O)NC3CCc4nccn4C3)CCCC2)c1 (stereo unspecified)	52
Cc1cc(CN2CCC(C3CCN(CCc4ccccc4)CC3)C2)[nH]n1 (stereo unspecified)	93.56
Cc1ccc(CNCCC(O)(c2nccn2C)C(F)(F)F)o1 (stereo unspecified)	72.37
CCN(CC)C(CNS(=O)(=O)NCc1ccccc1)c1ccco1 (stereo unspecified)	65.52
CC1c2ncc(CNC(=O)C3CC3)n2CCN1Cc1ccccn1.O=C(O)C(F)(F)F.O=C(O)C(F)(F)F (stereo unspecified)	-38.32
CN(C(=O)Cn1nc(-c2ccc(Cl)cc2)ccc1=O)C1CCS(=O)(=O)C1 (stereo unspecified)	1.296
COc1ccc(C(C)NCc2c[nH]nc2C)cc1Br.Cl (stereo unspecified)	17.2
CN1CCCC(N(C)S(=O)(=O)c2cccc3ncccc23)C1 (stereo unspecified)	28.23
Cc1cc(CN2CCC(c3nccn3C(C)C)CC2)ccc1F	18.24
O=C(O)C(F)(F)F.c1ccc2c(c1)N(CC1CCOC1)CC21CCN(c2cnccn2)CC1 (stereo unspecified)	68.42
CCc1ccccc1OCC(=O)N1CCOCC1c1ncon1 (stereo unspecified)	-47.11
Cc1noc(C)c1C(=O)NCC(c1ccsc1)N(C)C (stereo unspecified)	-8.165
COc1cc(N2C[C@H]3CCC[C@@H](CN(C)C4CC4)[C@H]3C2)ncn1.O=C(O)C(F)(F)F	-80.87
Cc1cccc(CNC(=O)Nc2cc(C(F)(F)F)c[nH]c2=O)n1	-120.3
O=C(c1cccc2ncccc12)N1CCC(Nc2cccnn2)CC1	-119.6
CCc1nccn1-c1cccc(C2CCCN(C3CCCCC3)C2)n1 (stereo unspecified)	50.94
c1ccc(C2(CNCc3cnc(N4CCOCC4)nc3)CC2)cc1	-24.34
COCC(=O)N1CCC2(COCc3cnc(NCc4ccco4)nc32)C1 (stereo unspecified)	-70.56
Cc1nc(CNc2nc(-c3ccco3)nc3c2CCNCC3)n[nH]1	-85.54

Structure (SMILES)	Percent Effect [%]
CC(C)CN1CCCC1c1ccc(C(=O)Nc2cn(C)nn2)s1 (stereo unspecified)	51.14
Cc1nc(C)n(CC2CCCN(Cc3ccc(F)cc3C#N)C2)n1 (stereo unspecified)	-108
CC(C)CC(NCc1ccsc1)c1ccccn1 (stereo unspecified)	58.77
CS(=O)(=O)NC1CC2(CCN(CC3CC3)CC2)Oc2ccccc21.O=C(O)C(F)(F)F (stereo unspecified)	-15.02
COc1ccc(C(O)CN2CC(n3nc(C)cc3C)C2)cc1 (stereo unspecified)	47.1
O=c1n(CCNCc2ccc3ccccc3c2)nc2ccccn12	-86.86
CN(C)S(=O)(=O)N1CC[C@]2(O)CCN(CCCc3cccnc3)C[C@@H]2C1	-68.67
CCOC(C)C(=O)N1CCCN(Cc2csc(CC)n2)CC1 (stereo unspecified)	-48.75
CC(C)CNC(=O)CNc1c(NCc2ccncc2)c(=O)c1=O	-63.87
O=C(CCc1ccccc1)NCC1CCN(Cc2cccs2)CC1	-10.35
CCc1cc(NCCc2cccnc2)n2nc(C)c(C)c2n1	-66.72
COc1ccc(Cn2nnnc2SCC2CCCN(C)C2)cc1 (stereo unspecified)	58.9
CN1CCC(NCC(O)c2cccc(OCc3ccccc3)c2)CC1 (stereo unspecified)	90.23
COc1ccc(C2(C(=O)NC3CCc4nccn4C3)CCCC2)cc1 (stereo unspecified)	46.07
Cc1ncc(C(=O)N2CCCC(n3cccn3)C2)s1 (stereo unspecified)	-29.56
CCC(=O)N1CC[C@H]2[C@H](C[C@@H](Cn3cccn3)N2c2nccs2)C1.O=C(O)C(F)(F)F.O=C(O)C(F)(F)F	-17.69
CSCc1cc(F)ccc1CNC(=O)N1CCC[C@@H]1CO	-21.18
COc1ccc2c(c1)OCC(CNC(=O)c1cc(C(C)C)on1)C2 (stereo unspecified)	-29.19
O=S(=O)(CC1CCCCO1)Nc1c(F)cccc1-n1cccn1 (stereo unspecified)	-6.246
CN(c1ncccc1CNCc1ncc[nH]1)C1CCCCC1	37.42
CN(C)CCNC(=O)C1Cc2nc(-c3ccccc3)sc2N1CC1CC1.O=C(O)C(F)(F)F (stereo unspecified)	89.72
CCCn1c(N2CCCC(C)C2)nc2c(C)nn(C)c2c1=O (stereo unspecified)	-32.41
O=C(CCc1ccco1)N1CCC(Oc2ccccc2)(C(=O)O)CC1	-48.84
Cl.Cl.O[C@@H]1C[C@@](CNCc2ccc(F)cc2)(COc2cccnc2)C[C@@H]1O	40.62
CNC(=O)Cn1c(CO)cnc1SCc1ccccc1Cl	-84
NC1(C(=O)NCC2CCCN(Cc3cccc4nonc34)C2)CCC1 (stereo unspecified)	38.45

Structure (SMILES)	Percent Effect [%]
CCCN(C(=O)CN1CCn2c(nnc2C2CC2)C1)C1=CCCCC1	-109.1
Cl.Cl.Fc1ccc2c(c1)C1(CCNCC1)CC2NC1CC1 (stereo unspecified)	82.19
Cc1ccccc1CCC1CCCN(C(=O)Cc2cc(=O)[nH]c(N)n2)C1 (stereo unspecified)	-123.2
O=c1cc(CN(Cc2ccco2)C2CC2)nc2ccc(Br)cn12	-50.29
CN(C)CC1(O)CCCN(c2noc(-c3ccccc3)n2)CC1 (stereo unspecified)	-4.701
CN(Cc1ccco1)[C@@H]1CN(Cc2cccnc2)[C@@H]2CCCO[C@H]12.O=C(O)C(F)(F)F.O=C(O)C(F)(F)F.O=C(O)C(F)(F)F	-47.89
Cc1ccc(CNCc2c(C(C)C)nn(C)c2N2CCOCC2)s1	43.54
O=C(CC(SC1CCCCC1)C(=O)O)c1ccc(Br)cc1 (stereo unspecified)	-115.9
CC(=O)N1CC(C)CN(C(=O)c2cnccn2)c2ccccc21 (stereo unspecified)	-30.69
CN1CCN(Cc2ccccc2CNC(=O)c2ccc(Br)cc2)CC1	45.05
CC(=O)Nc1nc(CS(=O)(=O)Cc2ccccc2)cs1	-16.97
Cc1sc(NS(=O)(=O)c2ccccc2)nc1C(=O)NC1CC1	-59.95
CC(C)C(N)CNS(=O)(=O)Cc1cccc2cccnc12.Cl (stereo unspecified)	3.917
Cc1noc([C@@]23CCO[C@@H]2CCN(S(=O)(=O)c2cccnc2)C3)n1	-112.8
CC(C)c1ncc(C(=O)N2CCOCC2CC(=O)c2ccco2)s1 (stereo unspecified)	-45.87
CN1CCOC(CNCc2cccc(OC(F)(F)F)c2)C1 (stereo unspecified)	1.205
C[C@]1(O)CN(Cc2cscn2)CC[C@@H]1Oc1cccc(F)c1	-10.93
CCc1ccsc1C(=O)N1CCN(C(=O)CC(F)(F)F)CC1	-98.82
OCC1CCCCN1CCn1ccnc1-c1nc2ccccc2[nH]1 (stereo unspecified)	10.13
O=S(=O)(CCNCc1cccc2c1OCCO2)N1CCOCC1	10.69
c1coc(-c2nc3c(c(NCc4n[nH]c5c4CCC5)n2)CCNCC3)c1	20.11
O=C(Nc1cnc(Oc2ccccc2)nc1)C1CC1	-34.92
c1ccc(CC2(CNCc3ncc[nH]3)CCC2)cc1	42.05
